# Data from PubChem BioAssay (NCATS).
# Records with an inconclusive call do not appear. Unmarked numbers belong to inactive results. Calls of active or inactive are those of the source. Calls follow the shape of the dose curve; as a rule, active = well fitted inhibition curve with a large enough effect; inconclusive = small, poorly fitted or top-dose-only effect; inactive = flat fitted curve, though single readings scatter.
# Test: P-glycoprotein substrates identified in KB-8-5-11 adenocarcinoma cell line, qHTS therapeutic library screen (AID 1346987); also: nearly all actives have a fitted effect of over 65% in size
# Conditions: KB-8-5-11 (P-gp overexpressing) viability, CellTiter-Glo, 72 h; series mostly up to 44.5 µM; activity change, negative = cytotoxicity: at the top concentration
# Outline: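 P-gp-mediated resistance screen: KB-8-5-11 cells treated 72 h with compounds in dose-response. CellTiter-Glo viability.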
# % is scaled to controls: 0 for no effect and ±100 for the full control effect; potency is read from the fitted curve at half-maximal effect.
SMILES,"activity change, negative = cytotoxicity",outcome,Potency
CC1(C)OC[C@H](NC(=O)Nc2ccc(Br)cc2Br)[C@H](c2ccccc2)O1,-22.9%,–,–
COc1ccc2cc(-c3cc(-c4cc(Cl)cc(Cl)c4)nn3C(C)c3ccc(C(=O)NCCC(=O)O)cc3)ccc2c1 (stereo not given),-11.7%,–,–
Cc1c(N)nc(C(CC(N)=O)NCC(N)C(N)=O)nc1C(=O)NC(C(=O)NC(C)C(O)C(C)C(=O)NC(C(=O)NCCc1nc(-c2nc(C(=O)NCCCN[C@@H](C)c3ccccc3)cs2)cs1)C(C)O)C(O[C@@H]1O[C@@H](CO)[C@@H](O)[C@H](O)[C@@H]1O[C@H]1O[C@H](CO)[C@@H](O)[C@H](OC(N)=O)[C@@H]1O)c1cnc[nH]1 (stereo not given in full),-17.4%,–,–
C[C@@H]1CC[C@]2(C(=O)O)CC[C@]3(C)C(=CCC4[C@@]5(C)CC[C@H](O)[C@](C)(C(=O)O)C5CC[C@]43C)C2[C@]1(C)O (stereo not given in full),-4.76% [at 17.3 µM],–,–
CCOc1nc(NC(=O)Cc2cc(OC)ccc2OC)cc(N)c1C#N,-16.3%,–,–
COc1ccc(C2(N(C)C(=O)c3ccc(NC(=O)c4ccco4)cc3)CCOCC2)cc1,-18.8%,–,–
COc1c(CCC(=O)O)cccc1O[C@@H]1O[C@H](CO)[C@@H](O)[C@H](O)[C@H]1O,–,inactive,–
CCC(CN)CC(C)CCNCC(O)CNCC(C)CC(CC)CN (stereo not given),-0.731%,–,–
C=C1CCN([C@H](C)[C@](O)(Cn2cncn2)c2ccc(F)cc2F)CC1,-11.8%,–,–
CC1=C2C[C@@]3(C)C(CCC[C@@H]3C)C(O)C2OC1=O (stereo not given in full),–,inactive,–
O=C(NCCCN1CCC2(CC1)OCc1ccccc12)[C@H]1CCCN1Cc1ccccc1,-10.9%,–,–
CN(C)CCn1cc(-c2ccc(F)cc2)c(-n2cccc2)n1,-13.3%,–,–
O=C(NCC1CCN(Cc2cccc(Cl)c2)CC1)[C@@H]1CCCN(c2ncnc3c2nc2n3CCCC2)C1,-5.04%,–,–
COC(=O)c1ccc(N2CCN(C)CC2)c(NC(=O)c2cccc(OC)c2)c1,-19.6%,–,–
O=C(Nc1cc(C(F)(F)F)cc(C(F)(F)F)c1)c1cnc(Cl)nc1C(F)(F)F,–,–,16.4 µM (active)
CNCCCC1(c2ccccc2)OC(C)(C)c2ccccc21 (stereo not given),-11.3%,–,–
CC(C)=C[C@@H]1[C@H](CO[C@@H]2O[C@H](CO)[C@@H](O)[C@H](O)[C@H]2O)C1(C)C,4.22%,–,–
O.O=C([O-])CC([S-])C(=O)[O-].[Au+].[Na+].[Na+] (stereo not given),-3.46%,–,–

SMILES,"activity change, negative = cytotoxicity",outcome,Potency
CC(C)C(C)C(O)C1CC23CC(=O)C4(O)C(=C2CCC3C1C)C=CC1(O)CC(O)CCC14C (stereo not given),-3.25% [at 17.3 µM],–,–
CC(C)c1noc(C2CCN(c3ncnc(Nc4ccc(S(C)(=O)=O)cc4F)c3[N+](=O)[O-])CC2)n1,-22%,–,–
COc1ccc([C@H]2OC[C@H]3O[C@@H](O[C@H]4[C@@H]2NC[C@@H]4O)[C@H](O)[C@H]3O)cc1,–,–,1.61 µM (active)
N#Cc1cc(C2=Nc3ccc(Br)cc3NC(=O)C2)ccn1,9.82%,–,–
CC[N+]1(C/C2=C/CCCCCC2)CCC(NC(=O)C2c3cc(Cl)ccc3Oc3ccc(Cl)cc32)CC1 (stereo not given),-13.8%,–,–
CC1(C)S[C@@H]2[C@H](NC(=O)[C@H](N)c3ccccc3)C(=O)N2[C@H]1C(=O)OCOC(=O)[C@@H]1N2C(=O)C[C@H]2S(=O)(=O)C1(C)C,2.88%,–,–
COc1ccc(NC(=O)c2ccc(C(=N)N(C)C)cc2)c(C(=O)Nc2ccc(Cl)cn2)c1,-11.6%,–,–
O=C(COc1ccc(C(=O)c2ccccc2)cc1)NC1CCN(Cc2ccccc2)CC1,-21.6%,–,–
Cc1cc2ncc(C(=O)NCC(C)(C)NCC(=O)N3CCC[C@H]3C#N)cn2n1,8.79%,–,–
CCCn1ncc(CN2CCCC(C(=O)c3cccc(OC(C)C)c3)C2)c1C (stereo not given),-35.6%,–,–
CCc1c[nH]c2ncnc(N3CC[C@](N)(CNC(=O)c4ccc(F)cc4F)C3)c12,-17.3%,–,–
CC(C)(Cc1ccccc1)NCC(O)c1ccc(O)c(NS(C)(=O)=O)c1 (stereo not given),-0.935%,–,–
C/C=C\NC(=O)C1NC(=O)C(CC(N)=O)NC(=O)C(NC(=O)C(=O)C(C)CC)Cc2ccc(O)c(c2)-c2cccc3c2NC(=O)C3(O)C1O (stereo not given),–,inactive [at 17.3 µM],–
CCCC(=O)N1CCCN(c2nc(N)c3cc(OC)c(OC)cc3n2)CC1,3.16%,–,–
C[C@@H](O[C@H]1OCCN(Cc2nn(P(=O)(O)O)c(=O)[nH]2)[C@H]1c1ccc(F)cc1)c1cc(C(F)(F)F)cc(C(F)(F)F)c1,-6.43% [at 17.3 µM],–,–
O=C(c1ccccn1)N(Cc1cccs1)C1(C(=O)NC2CCCCC2)CCCCC1,-21.5%,–,–
CCc1c(Cl)c(O)c(Cl)c(O)c1C(=O)O[C@H]1[C@H](O)[C@H](OC)[C@H](OC/C2=C\C=C\C[C@H](O)/C(C)=C\[C@H](CC)[C@@H](O[C@@H]3OC(C)(C)[C@@H](OC(=O)C(C)C)[C@H](O)[C@@H]3O)/C(C)=C/C(C)=C/C[C@@H]([C@@H](C)O)OC2=O)O[C@@H]1C,8.88% [at 17.3 µM],–,–
